Measurements: paper PMC5700166
Numbering of substitutions follows the chain as printed.

Columns and labels:
Assay in all cases: protein-binding microarray (PBM); PBM: ~300 nM protein, 6 mM HEPES pH 7.8, 80 mM KCl, 0.5 mM EDTA, 0.5 mM EGTA, 6% glycerol, 35 ng/ul poly-dIdC, 1% milk, 1 h, room temperature; Ap Aiptasia and Nv Nematostella (sea anemones) / Co Capsaspora / Aq Amphimedon (sponge) / Dm Drosophila / Hu human; RHD is the Rel homology domain; high values mean tight binding
Conditions in all cases: dsDNA, one strand shown
GST-Ap-NF-kB RHD = target: T1, GST-Ap-NF-kB RHD (Exaiptasia pallida (Aiptasia), UniProt A0A913YAJ5 2-422)
T1 sequence: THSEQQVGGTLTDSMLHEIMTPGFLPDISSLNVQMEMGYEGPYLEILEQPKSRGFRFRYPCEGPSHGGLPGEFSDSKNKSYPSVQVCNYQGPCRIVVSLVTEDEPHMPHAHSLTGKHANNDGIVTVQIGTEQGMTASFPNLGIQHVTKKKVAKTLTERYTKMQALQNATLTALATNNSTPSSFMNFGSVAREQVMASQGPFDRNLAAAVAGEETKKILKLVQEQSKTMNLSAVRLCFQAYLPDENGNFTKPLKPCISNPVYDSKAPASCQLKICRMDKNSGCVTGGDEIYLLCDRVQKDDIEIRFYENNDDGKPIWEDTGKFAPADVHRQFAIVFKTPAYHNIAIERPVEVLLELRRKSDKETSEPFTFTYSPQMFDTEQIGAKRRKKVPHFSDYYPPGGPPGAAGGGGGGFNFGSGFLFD

[1] = target: T2, GST-Nv-NF-kB (Cys allele) (Nematostella vectensis, UniProt E5G601 2-411)
T2 sequence: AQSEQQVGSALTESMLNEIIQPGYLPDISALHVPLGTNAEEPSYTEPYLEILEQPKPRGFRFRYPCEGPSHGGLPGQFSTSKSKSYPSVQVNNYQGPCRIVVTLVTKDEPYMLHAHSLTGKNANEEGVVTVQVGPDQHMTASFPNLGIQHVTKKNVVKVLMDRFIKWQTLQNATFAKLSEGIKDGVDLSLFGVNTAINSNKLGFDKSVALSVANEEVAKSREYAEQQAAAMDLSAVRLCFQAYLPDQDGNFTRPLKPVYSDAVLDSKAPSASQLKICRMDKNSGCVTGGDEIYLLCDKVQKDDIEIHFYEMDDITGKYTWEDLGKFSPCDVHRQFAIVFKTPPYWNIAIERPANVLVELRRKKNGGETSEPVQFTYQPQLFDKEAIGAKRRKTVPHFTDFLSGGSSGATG

[2] = target: T3, GST-Nv-NF-kB (Ser allele) (Nematostella vectensis, UniProt A7UNT2 2-411)
T3 sequence: T2 sequence with Q21R, C66S, S207N, E215Q, V217A, E225K, A268E, D399E

GST-Co-NF-kB = target: T4, GST-Co-NF-kB (Capsaspora owczarzaki, UniProt F1ARL5 200-546)
T4 sequence: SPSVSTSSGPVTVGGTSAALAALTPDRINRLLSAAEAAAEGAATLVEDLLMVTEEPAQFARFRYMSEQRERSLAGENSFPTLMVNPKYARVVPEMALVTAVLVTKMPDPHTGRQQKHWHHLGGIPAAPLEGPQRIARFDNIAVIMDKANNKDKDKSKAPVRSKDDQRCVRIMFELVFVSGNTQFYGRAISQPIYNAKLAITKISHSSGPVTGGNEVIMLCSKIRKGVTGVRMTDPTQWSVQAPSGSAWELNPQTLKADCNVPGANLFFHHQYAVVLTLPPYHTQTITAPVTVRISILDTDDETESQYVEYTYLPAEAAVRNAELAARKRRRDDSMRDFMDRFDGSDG

GST-Aq-NF-kB = target: T5, GST-Aq-NF-kB (Amphimedon queenslandica, UniProt A9Y5G7 2-389)
T5 sequence: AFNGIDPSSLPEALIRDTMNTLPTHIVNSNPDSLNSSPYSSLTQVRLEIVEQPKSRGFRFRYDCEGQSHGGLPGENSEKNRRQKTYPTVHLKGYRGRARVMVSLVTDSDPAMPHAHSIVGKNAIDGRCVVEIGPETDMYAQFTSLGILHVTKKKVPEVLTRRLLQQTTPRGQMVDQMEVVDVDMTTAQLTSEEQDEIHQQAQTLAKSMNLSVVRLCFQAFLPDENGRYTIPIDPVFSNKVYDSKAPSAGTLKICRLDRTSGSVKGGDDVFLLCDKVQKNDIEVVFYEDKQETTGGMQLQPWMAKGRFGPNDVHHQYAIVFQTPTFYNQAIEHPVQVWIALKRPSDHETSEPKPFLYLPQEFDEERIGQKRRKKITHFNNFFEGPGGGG

GST-Hu-p50 = GST-Hu-p50 (Homo sapiens, UniProt P19838 7-356)
Chain of GST-Hu-p50 (P19838 7-356): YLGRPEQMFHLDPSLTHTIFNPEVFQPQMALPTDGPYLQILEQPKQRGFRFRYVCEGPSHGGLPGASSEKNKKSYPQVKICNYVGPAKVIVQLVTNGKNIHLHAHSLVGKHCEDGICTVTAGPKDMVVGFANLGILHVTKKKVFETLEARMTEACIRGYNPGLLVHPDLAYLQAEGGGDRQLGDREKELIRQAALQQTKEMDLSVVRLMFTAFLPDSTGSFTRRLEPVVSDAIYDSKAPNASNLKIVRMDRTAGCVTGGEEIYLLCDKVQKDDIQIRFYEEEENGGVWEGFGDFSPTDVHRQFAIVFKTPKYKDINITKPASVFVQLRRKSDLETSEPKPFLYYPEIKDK

GST-Dm-Relish = target: T6, GST-Dm-Relish (Drosophila melanogaster, UniProt Q94527 99-473)
T6 sequence: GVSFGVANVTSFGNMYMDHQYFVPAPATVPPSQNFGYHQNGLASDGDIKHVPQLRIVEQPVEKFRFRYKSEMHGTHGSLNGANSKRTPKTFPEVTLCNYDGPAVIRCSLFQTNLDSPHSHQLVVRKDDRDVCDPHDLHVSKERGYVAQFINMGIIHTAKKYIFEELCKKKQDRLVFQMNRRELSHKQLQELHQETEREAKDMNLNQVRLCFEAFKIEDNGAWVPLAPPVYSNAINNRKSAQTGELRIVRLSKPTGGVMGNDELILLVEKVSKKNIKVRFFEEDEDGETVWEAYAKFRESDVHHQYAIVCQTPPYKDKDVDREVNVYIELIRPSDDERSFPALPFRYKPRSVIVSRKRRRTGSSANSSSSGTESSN

Row | Sequence | binding signal (GST-Ap-NF-kB RHD) [z-score] | binding signal [1] [z-score] | binding signal [2] [z-score] | binding signal (GST-Co-NF-kB) [z-score] | binding signal (GST-Aq-NF-kB) [z-score] | binding signal (GST-Hu-p50) [z-score] | binding signal (GST-Dm-Relish) [z-score]
1 | CCGATTAACATCAACGTGGGAAATGATGTTAATCGGGTCTTGATTCGCTTGACGCTGCTG | 1.56 | 2.36 | 1.77 | 2.91 | 1.71 | 1.29 | –
2 | CCGATTAACATCAGTGGGAAAAATGATGTTAATCGGGTCTTGATTCGCTTGACGCTGCTG | 2.21 | 3.95 | 4.53 | 4.81 | 2.62 | 3.34 | –
3 | CCGATTAACATCAGGGAATTGGATGATGTTAATCGGGTCTTGATTCGCTTGACGCTGCTG | 2.15 | 3.52 | 3.84 | 1.88 | 2.8 | 1.84 | –
4 | CCGATTAACATCAATGTGGGAAATGATGTTAATCGGGTCTTGATTCGCTTGACGCTGCTG | 1.32 | 2.75 | 2.53 | 2.85 | 1.55 | 1.92 | –
5 | CCGATTAACATCATCAGTTTCCCTGATGTTAATCGGGTCTTGATTCGCTTGACGCTGCTG | 2.11 | 3.16 | 4.41 | 2.69 | 2.58 | 1.61 | –
6 | CCGATTAACATCAGGGAAAGCTATGATGTTAATCGGGTCTTGATTCGCTTGACGCTGCTG | 2.11 | 3.99 | 3.57 | 2.65 | 3.54 | 2.53 | –
7 | CCGATTAACATCAGCACGGGAAATGATGTTAATCGGGTCTTGATTCGCTTGACGCTGCTG | 1.76 | 2.98 | 2.41 | 2.59 | 2.77 | 1.64 | –
8 | CCGATTAACATCAAAGCATCCCCTGATGTTAATCGGGTCTTGATTCGCTTGACGCTGCTG | 4.67 | 5.06 | 6.87 | 3.43 | 4.15 | 4.58 | 3.26
9 | CCGATTAACATCAATCTTCCCCCTGATGTTAATCGGGTCTTGATTCGCTTGACGCTGCTG | 5.77 | 6.99 | 7.73 | 9.37 | 6.23 | 6.3 | 4.07
10 | CCGATTAACATCAGAGTGGGAAATGATGTTAATCGGGTCTTGATTCGCTTGACGCTGCTG | 1 | 2.45 | 1.89 | 2.83 | 1.64 | 2.27 | –
11 | CCGATTAACATCAAGGGGTTCCCTGATGTTAATCGGGTCTTGATTCGCTTGACGCTGCTG | 4.99 | 3.32 | 2.15 | 2.13 | 5.11 | 3.25 | 9.46
12 | CCGATTAACATCAATTGGGAAAATGATGTTAATCGGGTCTTGATTCGCTTGACGCTGCTG | 1.52 | 2.96 | 4.08 | 2.47 | 1.4 | 2.04 | –
13 | CCGATTAACATCAGGACCTCCCCTGATGTTAATCGGGTCTTGATTCGCTTGACGCTGCTG | 5.62 | 4.17 | 2.85 | 2.53 | 6.93 | 3.65 | 5.19
14 | CCGATTAACATCAAAAATTCCCTTGATGTTAATCGGGTCTTGATTCGCTTGACGCTGCTG | 6.05 | 9.28 | 8.71 | 4.19 | 7.62 | 6.22 | 7.19
15 | CCGATTAACATCATATTTTCCCATGATGTTAATCGGGTCTTGATTCGCTTGACGCTGCTG | 2.18 | 4.42 | 5.61 | 4.34 | 2.52 | 4.15 | –
16 | CCGATTAACATCAGGGGATCCCCTGATGTTAATCGGGTCTTGATTCGCTTGACGCTGCTG | 14.6 | 11.6 | 12.1 | 7.53 | 11.3 | 7.87 | 10.8
17 | CCGATTAACATCAGGGGTAATTATGATGTTAATCGGGTCTTGATTCGCTTGACGCTGCTG | 3.8 | 4.02 | 4.62 | 6.05 | 3.96 | 4.51 | 2.03
18 | CCGATTAACATCAGGGGGCTTTATGATGTTAATCGGGTCTTGATTCGCTTGACGCTGCTG | 5.16 | 5.53 | 4.34 | 1.85 | 5.44 | 5.71 | 6.23
19 | CCGATTAACATCAGGGGGGGCAATGATGTTAATCGGGTCTTGATTCGCTTGACGCTGCTG | 4.42 | 3.92 | 3.15 | 4.99 | 3.72 | 3.8 | 4.29
20 | CCGATTAACATCAACTTTTTCCCTGATGTTAATCGGGTCTTGATTCGCTTGACGCTGCTG | 2.88 | 4.79 | 6.57 | 5.52 | 3.16 | 2.68 | –
21 | CCGATTAACATCAGACAATCCCCTGATGTTAATCGGGTCTTGATTCGCTTGACGCTGCTG | 6.6 | 7.1 | 7.4 | 2.24 | 5.98 | 5.79 | 4.95
22 | CCGATTAACATCACCATGGGAAATGATGTTAATCGGGTCTTGATTCGCTTGACGCTGCTG | 1.25 | 2.23 | 1.45 | 2.04 | 1.76 | 1.98 | –
23 | CCGATTAACATCATCCTGGGAAATGATGTTAATCGGGTCTTGATTCGCTTGACGCTGCTG | 1.13 | 2.18 | 1.37 | 2.72 | 1.03 | 1.74 | –
24 | CCGATTAACATCAAGGAAATCCCTGATGTTAATCGGGTCTTGATTCGCTTGACGCTGCTG | 4.83 | 4.91 | 2.74 | 1.77 | 5.91 | 3.79 | 7.71
